This note sets out measurements from PubChem BioAssay (NCI).

Among the test systems are SR leukemia; RPMI-8226 leukemia; OVCAR-8 ovarian; OVCAR-5 ovarian; OVCAR-4 ovarian; SK-OV-3 ovarian; IGROV1 ovarian; OVCAR-3 ovarian; HS 578T breast; NCI/ADR-RES ovarian.
Common to all, as to test: NCI-60 one-dose screen, 48 h (100 = growth as untreated, 0 = no growth, -100 = all killed)
Holding throughout (conditions): 10 µM

“And” between values parts separate entries of the source, which are not always exact repeats. Equal values may be shown once. The panel holds about 83,000 compounds, 20% with a hit somewhere; the sample as a whole holds those more often.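 Cells were grown in 96-well plates and exposed to the test compound at a single concentration for 48 hours; results are reported as percent growth, with values below 10 considered active.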 More than one record can exist for a structure, and the calls need not agree. The source made the active and inactive calls.

For `O=[N+]([O-])c1cc[n+]([O-])cc1`, the growth with SR leukemia is 107% (inactive); in the experiment with RPMI-8226 leukemia, 102% (inactive); in the experiment on OVCAR-8 ovarian it was 103% (inactive); with OVCAR-5 ovarian it was 145% (inactive); with OVCAR-4 ovarian it was 111% (inactive); in the experiment with SK-OV-3 ovarian, 130% (inactive). Also, the growth in the experiment on IGROV1 ovarian was 107% (inactive); in the experiment with OVCAR-3 ovarian, 114% (inactive); in the experiment with HS 578T breast, 104% (inactive); with NCI/ADR-RES ovarian, 103% (inactive).

Take `Cc1ccc(Sc2ccccc2N)cc1`: the growth was 71.6% (inactive) in the experiment on SR leukemia; 89.8% (inactive) with RPMI-8226 leukemia; 79.1% (inactive) in the experiment with OVCAR-8 ovarian; 82.7% (inactive) with OVCAR-5 ovarian; 93.6% (inactive) in the experiment with OVCAR-4 ovarian; 94.9% (inactive) in the experiment on SK-OV-3 ovarian. Further, the growth is 76.2% (inactive) in the experiment with IGROV1 ovarian, 121% (inactive) with OVCAR-3 ovarian, 110% (inactive) in the experiment with HS 578T breast and 84.3% (inactive) in the experiment on NCI/ADR-RES ovarian.

As to `Cc1cc(N(CCOS(C)(=O)=O)CCOS(C)(=O)=O)ccc1C=Nc1ccc(-c2nc(Cc3ccccc3)sc2C)cc1`, the growth in the experiment with SR leukemia was 23.4% (inactive); with RPMI-8226 leukemia, 62.3% (inactive); in the experiment with OVCAR-5 ovarian, 67% (inactive); in the experiment with SK-OV-3 ovarian, 3.43% (active); in the experiment on IGROV1 ovarian, 11.4% (inactive); in the experiment on OVCAR-3 ovarian, 41.9% (inactive). Further, the growth is 79.8% (inactive) in the experiment on HS 578T breast and 40.7% (inactive) with NCI/ADR-RES ovarian.

As for `C=C1C(=O)OC2CC1C(OC(C)=O)C/C(C)=C/CC/C(C)=C\CCC2(C)O` (stereo not given), the growth was -25.1% (active) in the experiment on SR leukemia; -22.3% (active) with RPMI-8226 leukemia; 65.7% (inactive) in the experiment on OVCAR-5 ovarian; -0.648% (active) in the experiment on OVCAR-4 ovarian; 102% (inactive) in the experiment with SK-OV-3 ovarian; 3.4% (active) in the experiment on OVCAR-3 ovarian. The figures for the growth in the experiment on HS 578T breast and in the experiment with NCI/ADR-RES ovarian were 72% (inactive) and 17.9% (inactive), respectively.

`COc1ccc(C(=O)C(CN(C)C)CN(C)C)cc1`: the growth in the experiment on SR leukemia was -46.3% (active); in the experiment on RPMI-8226 leukemia, 64.3% (inactive); in the experiment with OVCAR-8 ovarian, 41.1% (inactive); in the experiment on OVCAR-5 ovarian it was 116% (inactive); in the experiment with OVCAR-4 ovarian, -93.8% (active); in the experiment on SK-OV-3 ovarian it was 108% (inactive). Besides, the growth with IGROV1 ovarian is 140% (inactive); in the experiment on OVCAR-3 ovarian, -85% (active); in the experiment with HS 578T breast it was 83% (inactive); in the experiment on NCI/ADR-RES ovarian it was 101% (inactive).

For the compound `C#CCN(Cc1ccc2nc(N)[nH]c(=O)c2c1)c1ccc(C(=O)NC(CCC(=O)O)C(=O)O)cc1` (stereo not given), the growth with RPMI-8226 leukemia was 51.3% (inactive); in the experiment on OVCAR-8 ovarian it was 39.3% (inactive); in the experiment with OVCAR-5 ovarian it was 107% (inactive); in the experiment with OVCAR-4 ovarian it was 103% (inactive); with SK-OV-3 ovarian, 49.7% (inactive); with IGROV1 ovarian, 109% (inactive). Moreover, the growth in the experiment with OVCAR-3 ovarian was 67.2% (inactive); in the experiment with HS 578T breast it was 88.9% (inactive); with NCI/ADR-RES ovarian, 47.7% (inactive).

In the case of `CC1=CC(=C(c2ccc(N)cc2)c2ccc(N)cc2)C=CC1=N`, the growth in the experiment on SR leukemia is 14.7% (inactive) and 24.8% (inactive); in the experiment with RPMI-8226 leukemia, -15.6% (active) and 33.4% (inactive); in the experiment with OVCAR-8 ovarian it was 6.23% (active) and 16% (inactive); in the experiment on OVCAR-5 ovarian, 46.8% (inactive) and 53.3% (inactive); in the experiment on OVCAR-4 ovarian, 24.1% (inactive) and 33.7% (inactive); with SK-OV-3 ovarian it was 38.2% (inactive). Further, the growth with IGROV1 ovarian was 70% (inactive); in the experiment with OVCAR-3 ovarian it was -35.6% (active) and 28.4% (inactive); in the experiment on HS 578T breast, 23.6% (inactive) and 89.5% (inactive); with NCI/ADR-RES ovarian it was 86.6% (inactive) and 101% (inactive).

Turning to `CN(C)CCOC1(Cc2ccc(Cl)cc2Cl)CCC(C(C)(C)C)CC1` (stereo not given), the growth in the experiment with SR leukemia is -34.8% (active) and -29.5% (active); in the experiment on RPMI-8226 leukemia, 11.6% (inactive) and -10% (active); with OVCAR-8 ovarian it was 36.5% (inactive) and -27.3% (active); in the experiment with OVCAR-5 ovarian, 43.8% (inactive) and 5.22% (active); with OVCAR-4 ovarian, 36.1% (inactive) and 15.1% (inactive); in the experiment with SK-OV-3 ovarian, 69.6% (inactive) and 57.8% (inactive). Also, the growth is 41.7% (inactive) and 25.3% (inactive) with IGROV1 ovarian; 39.5% (inactive) and 11.1% (inactive) in the experiment on OVCAR-3 ovarian; 52.4% (inactive) and 49.6% (inactive) in the experiment on HS 578T breast; 27% (inactive) and 44.4% (inactive) in the experiment with NCI/ADR-RES ovarian.
